Active and inactive are the calls of the source.

Test system in the first test: not listed separately
Briefly: S. cerevisiae growth modulation with rapamycin, primary screen, strain BY4716, OD600, 96 h (AID 1091). Also: test concentration not given here. Conditions: higher = more signal, called active from +8 up or from −8 down.
As for `COCC(=C=CC[C@H](O)c1ccccc1OCCO)CCO`, the z-score was -0.127 (inactive).

In the case of `[N-]=[N+]=NCc1ccccc1[C@@H]1OC(c2ccc(OCCCO)cc2)=N[C@]1(CCS(=O)(=O)c1ccccc1)C(=O)N1CCCCC1`, the z-score was 1.44 (inactive).

As to `C=C(C)[C@@H]1CC=C(C(O)C2C=CC3C(=O)NC(=O)C3N2Nc2ccc(Cl)cc2Cl)CC1` (stereo not given in full), the z-score is 3.45 (inactive).

In the case of `O=C(O)[C@H]1C[C@H]2C(=O)N3CCC[C@H]3C(=O)N2[C@H]1c1ccc(O)cc1`, the z-score was 0.333 (inactive).

With `[N-]=[N+]=Nc1ccccc1C[C@]1(C(=O)NCC(O)CO)N=C(c2ccc(OCCCO)cc2)O[C@H]1c1ccccc1` (stereo not given in full), the z-score was 0.568 (inactive).

With `CC(C)OC(=O)C=C1C[C@@H](c2cccc(Cl)c2)O[C@@H](c2cccc(Cl)c2)O1`, the z-score was -0.764 (inactive).

`COC(=O)[C@@]1(Cc2ccc(F)cc2)[C@H]2c3cc(C(=O)N(C)C)n(Cc4cc(C)n(C)n4)c3C[C@H]2CN1C(=O)c1ccccc1`: the z-score is -0.109 (inactive).

For the compound `[N-]=[N+]=NCc1ccccc1C[C@@]1(C(=O)NCC(O)CO)N=C(c2ccc(OCCCO)cc2)O[C@@H]1c1ccccc1` (stereo not given in full), the z-score was -0.37 (inactive).

As for `COC(=O)[C@@]1(Cc2ccc(OC)cc2)[C@H]2c3cc(C(=O)N4CCCC4)n(CCc4ccc(O)c(O)c4)c3C[C@H]2CN1C(=O)c1ccccc1`, the z-score was 0.751 (inactive).

Turning to `CC(c1ccccc1)C(O)C1C=CC2C(=O)N(c3ccccc3)C(=O)C2N1Nc1ccccc1` (stereo not given), the z-score is 0.442 (inactive).

With `O=C1OCCC/C=C\[C@H]2OC34C=CCN(c5ccc6ccccc6c5)C(=O)[C@H]3N(CCCCCO)C(=O)[C@@H]4C12` (stereo not given in full), the z-score is -0.419 (inactive).

For `C#CCN1[C@@H](Cc2ccc(O)cc2)C(=O)O[C@H](Cc2ccccc2)[C@@H]1/C=C/C1CC1`, the z-score is 1.09 (inactive).

`COCCCNC(=O)[C@@H]1c2ccccc2C(=O)N(Cc2ccccc2)[C@H]1c1ccc(CO)cc1`: the z-score was -0.212 (inactive).

On to `COc1cc2c(cc1O)C(c1cccs1)N(Cc1ccc([N+](=O)[O-])o1)CC2` (stereo not given), for which the z-score was -2.27 (inactive).

Take `C=C(CCCC)/C(=C/C[C@@H](OC(C)=O)c1ccccc1OCCO)c1cc(C(=O)OC)ccc1OC`: the z-score is -0.358 (inactive).

The target in the next test is Torsin-1A-interacting protein 2 (Homo sapiens) (UniProt Q8NFQ8). Briefly: LULL1 binders on small-molecule microarray, primary screen, cell lysate, human LULL1 lysate, 635/667 nm fluorescence (AID 1092).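 Also: probe is lysate of COS7 cells overexpressing human LULL1; score merges per-feature 667 nm fluorescence with signal-to-noise.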 Conditions: hLULL1 lysate binding, 635 nm fluorescence, higher = more signal.
Chain of Torsin-1A-interacting protein 2 (Homo sapiens) (Q8NFQ8 whole entry, looked up): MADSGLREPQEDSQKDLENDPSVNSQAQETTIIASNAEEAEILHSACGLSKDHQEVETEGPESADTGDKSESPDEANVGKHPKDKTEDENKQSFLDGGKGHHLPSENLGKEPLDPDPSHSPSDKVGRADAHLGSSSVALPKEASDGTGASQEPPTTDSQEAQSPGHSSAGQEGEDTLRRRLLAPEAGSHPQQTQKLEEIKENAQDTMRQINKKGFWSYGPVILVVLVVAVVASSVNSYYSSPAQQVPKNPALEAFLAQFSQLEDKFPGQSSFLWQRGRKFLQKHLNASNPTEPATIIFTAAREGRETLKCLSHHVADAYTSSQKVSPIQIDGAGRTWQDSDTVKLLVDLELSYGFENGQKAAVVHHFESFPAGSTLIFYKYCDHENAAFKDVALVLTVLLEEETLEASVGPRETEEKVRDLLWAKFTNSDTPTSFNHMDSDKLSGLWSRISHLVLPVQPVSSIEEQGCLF
Turning to `OB1C=CCC(CCc2ccccc2)O1` (stereo not given), the composite z-score is -1.05.

For `CCCCCCc1nc(-c2ccc(-c3ccc(Cl)c(Cl)c3)o2)c(C)c2c1[Si](C(C)C)(C(C)C)OC2`, the composite z-score is 0.703.

`O=C1NC(=O)C2C1C=CC(C(O)C=Cc1ccc([N+](=O)[O-])cc1)N2Nc1ccc(Cl)cc1Cl` (stereo not given) yielded a composite z-score of 2.47.

Consider `Cc1ccc(S(=O)(=O)N2C[C@@H](C(=O)O)[C@H](Sc3ccccc3)C[C@H]2c2ccccc2)cc1`, for which the composite z-score amounted to 3.41.

In turn, `COC(=O)[C@@]1(Cc2ccccc2)[C@H]2c3cc(C(=O)N(C)C)n(CCc4c[nH]c5ccc(O)cc45)c3C[C@H]2CN1C(=O)c1ccccc1` came in with a composite z-score of 3.11.

As for `C=CC[C@]1(C(N)=O)COC(c2ccc(OCCCO)cc2)=N1`, the composite z-score turned out to be 1.38.

Take `O=C(CS)NCCCCCNC(=O)[C@@H]1C[C@@H]2C(=O)NCC(=O)N2[C@@H]1c1ccc(O)cc1`: the composite z-score worked out at 1.47.

As to `COc1cc(OC)c(C(O)C2C=CC3C(=O)NC(=O)C3N2Nc2ccccn2)cc1Br` (stereo not given), the composite z-score turned out to be 0.645.

Compound `NC(=O)[C@@]1(Cc2ccccc2)N=C(c2ccc(OCCCO)cc2)O[C@H]1c1ccccc1` had a composite z-score of 2.41.

Regarding `C=CCN1C(=O)[C@]2(O[C@H](CCO)[C@@H]([Si](C)(C)c3ccc(OC)cc3)[C@@H]2C)c2cc(N(C=O)c3ccccc3)ccc21`, the composite z-score worked out at 1.19.

`O=C(CS)NCCCCCNC(=O)[C@H]1C[C@H]2C(=O)NCC(=O)N2[C@H]1c1cccc(OCCO)c1`: the composite z-score amounted to 0.556.

Turning to `CC(c1ccccc1)C(O)C1C=CC2C(=O)N(C)C(=O)C2N1NC(=O)OC(C)(C)C` (stereo not given), the composite z-score was 3.43.

`CO[C@H]1O[C@H](CO)[C@@H](OC(=O)Nc2ccccc2)[C@@H]2OC(=O)[C@@H](Cc3ccc4ccccc4c3)C/C=C/C[C@H](Cc3ccc4ccccc4c3)C(=O)O[C@@H]12`: the composite z-score is 2.35.

Compound `CCCC[C@@H]1C[C@H]1[C@@H](NC(=O)c1cccnc1)c1ccc(Cl)cc1` registered a composite z-score of 0.208.

`[N-]=[N+]=NCc1ccccc1[C@@H]1OC(c2ccc(OCCCO)cc2)=N[C@]1(CCS(=O)(=O)c1ccccc1)C(N)=O` gave a composite z-score of 3.51.

On to `COc1ccc(CCNC(=O)[C@@]2(c3ccc([N+](=O)[O-])cc3)CC(=O)N(CC34CC5CC(CC(C5)C3)C4)[C@@H]2c2ccc(CO)cc2I)cc1`, for which the composite z-score came to 2.83.

The compound `COC(=O)[C@H](Cc1ccccc1)N[C@H](/C=C/C1CC1)[C@@H](O)Cc1ccccc1` showed a composite z-score of -0.316.

`COc1ccc(C(O)C2C=CC3C(=O)N(C)C(=O)C3N2N(c2ccccc2)c2ccccc2)c2ccccc12` (stereo not given): the composite z-score is -0.124.

`CC(C)(C)OC(=O)CC[C@]1(C(N)=O)N=C(c2ccc(OCCCO)cc2)O[C@H]1c1ccccc1` came in with a composite z-score of 3.74.

As for `COC(=O)[C@@]1(Cc2ccccc2)[C@H]2c3cc(C(=O)N(C)C)n(Cc4ccc(OC)c(OC)c4)c3C[C@H]2CN1C(=O)c1ccccc1`, the composite z-score stood at 3.53.

Compound `COCC(=C=CC[C@H](O)c1ccccc1OCCO)CCO` yielded a composite z-score of 1.8.

`[N-]=[N+]=NCc1ccccc1[C@@H]1OC(c2ccc(OCCCO)cc2)=N[C@]1(CCS(=O)(=O)c1ccccc1)C(=O)N1CCCCC1` gave a composite z-score of 2.94.

Regarding `C=C(C)[C@@H]1CC=C(C(O)C2C=CC3C(=O)NC(=O)C3N2Nc2ccc(Cl)cc2Cl)CC1` (stereo not given in full), the composite z-score was found to be 2.91.

`O=C(O)[C@H]1C[C@H]2C(=O)N3CCC[C@H]3C(=O)N2[C@H]1c1ccc(O)cc1` came in with a composite z-score of 0.631.

In turn, `[N-]=[N+]=Nc1ccccc1C[C@]1(C(=O)NCC(O)CO)N=C(c2ccc(OCCCO)cc2)O[C@H]1c1ccccc1` (stereo not given in full) had a composite z-score of 2.2.

`CC(C)OC(=O)C=C1C[C@@H](c2cccc(Cl)c2)O[C@@H](c2cccc(Cl)c2)O1`: the composite z-score is 1.99.

On to `COC(=O)[C@@]1(Cc2ccc(F)cc2)[C@H]2c3cc(C(=O)N(C)C)n(Cc4cc(C)n(C)n4)c3C[C@H]2CN1C(=O)c1ccccc1`, for which the composite z-score was found to be 3.09.

As for `[N-]=[N+]=NCc1ccccc1C[C@@]1(C(=O)NCC(O)CO)N=C(c2ccc(OCCCO)cc2)O[C@@H]1c1ccccc1` (stereo not given in full), the composite z-score was determined as 3.21.

Compound `COC(=O)[C@@]1(Cc2ccc(OC)cc2)[C@H]2c3cc(C(=O)N4CCCC4)n(CCc4ccc(O)c(O)c4)c3C[C@H]2CN1C(=O)c1ccccc1` returned a composite z-score of 3.62.

`CC(c1ccccc1)C(O)C1C=CC2C(=O)N(c3ccccc3)C(=O)C2N1Nc1ccccc1` (stereo not given) gave a composite z-score of 3.62.

In turn, `O=C1OCCC/C=C\[C@H]2OC34C=CCN(c5ccc6ccccc6c5)C(=O)[C@H]3N(CCCCCO)C(=O)[C@@H]4C12` (stereo not given in full) came in with a composite z-score of -1.77.

For the compound `C#CCN1[C@@H](Cc2ccc(O)cc2)C(=O)O[C@H](Cc2ccccc2)[C@@H]1/C=C/C1CC1`, the composite z-score is 0.602.

In the case of `COCCCNC(=O)[C@@H]1c2ccccc2C(=O)N(Cc2ccccc2)[C@H]1c1ccc(CO)cc1`, the composite z-score is 1.53.

`COc1cc2c(cc1O)C(c1cccs1)N(Cc1ccc([N+](=O)[O-])o1)CC2` (stereo not given) displayed a composite z-score of 1.02.

In turn, `C=C(CCCC)/C(=C/C[C@@H](OC(C)=O)c1ccccc1OCCO)c1cc(C(=O)OC)ccc1OC` came in with a composite z-score of 0.615.

Values taken from PubChem BioAssay.
